Only some compounds are listed: those with a hit (about 1.2% of all), similar ones and a draw of the others.
GSH fluor: compound fluoresces at 488/530 nm on GSH beads; fluorescence (KMESF) at 10 µM; GSH beads flow cytometry, compound fluorescence 488/530 nm; hits give high values; AID 1776; hit rate 0.25% among 190,000; in the data active = fluorescence above about 89;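 note: glutathione beads carrying GST-tagged Bcl family fusion proteins plus one bare bead set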
RGS7-Gao reg: modulates binding of RGS7 to human Galphao. hit rate 0.35% among 220,000. binding response (% of control), % at 10 µM. Multiplexed bead flow cytometry; actives lie on both sides. AID 1439. P09471; in the data active = binding response below about 49% or above about 150%; inconclusive = no clear call, values can overlap the other calls; inactive = in between;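 note: fluorescent Galphao held in activated GDP-AlF4 state binding bead-coupled RGS7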
Target sequence (P09471 whole entry, looked up): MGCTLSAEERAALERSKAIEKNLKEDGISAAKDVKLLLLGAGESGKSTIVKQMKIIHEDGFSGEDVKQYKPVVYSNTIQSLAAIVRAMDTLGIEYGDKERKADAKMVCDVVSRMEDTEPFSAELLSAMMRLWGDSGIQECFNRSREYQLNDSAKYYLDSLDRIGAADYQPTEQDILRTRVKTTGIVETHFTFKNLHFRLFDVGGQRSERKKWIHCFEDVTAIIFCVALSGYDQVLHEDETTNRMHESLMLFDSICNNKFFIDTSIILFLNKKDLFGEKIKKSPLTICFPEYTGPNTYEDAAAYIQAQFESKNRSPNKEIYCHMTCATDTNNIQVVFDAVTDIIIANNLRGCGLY
RGS8-Gao: human RGS8-Galphao interaction regulation | AID 1423 | multiplexed bead flow cytometry, RGS8-Galphao binding; actives lie on both sides | P09471 | response (percent of control binding), % at 10 µM | hit rate 0.34% among 220,000; in the data active = response below about 60% or above about 140%; inactive = in between;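 note: Galphao activated as the GDP aluminium fluoride complex binding bead-coupled RGS8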
RGS4-Gao reg: modulates binding of RGS4 to human Galphao. P09471. Multiplexed bead flow cytometry; actives lie on both sides. binding response (% of control), % at 10 µM. hit rate 0.33% among 220,000; in the data active = binding response below about 49% or above about 150%; inactive = in between;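 note: fluorescent Galphao activated with aluminum fluoride binding bead-coupled RGS4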
RGS16-Gao HTS: RGS16-Galphao interaction regulator (human); O15492+P09471; bead-based flow cytometry RGS16-Galphao binding, fluorescence; actives lie on both sides; binding response (% of control), % at 10 µM; hit rate 0.38% among 220,000; call rule not given here;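 note: Galphao activated by GDP with aluminum fluoride before binding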
Target sequence (O15492 whole entry, looked up): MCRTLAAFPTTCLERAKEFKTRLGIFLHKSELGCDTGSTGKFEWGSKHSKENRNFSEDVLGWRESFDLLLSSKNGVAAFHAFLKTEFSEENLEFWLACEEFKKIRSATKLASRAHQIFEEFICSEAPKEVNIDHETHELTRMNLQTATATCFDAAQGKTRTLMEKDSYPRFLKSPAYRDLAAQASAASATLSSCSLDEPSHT
Target sequence (P09471 whole entry, looked up): as the sequence (P09471 whole entry, looked up) above
Avidin fluor: avidin bead compound fluorescence profile; fluorescence (KMESF) at 10 µM; Avidin beads, compound fluorescence 488/530 nm, flow cytometry; hits give high values; AID 1775; hit rate 0.38% among 220,000; in the data active = fluorescence above about 47
Hits are given with their value; – = inactive; ? = inconclusive; · = not tested or not shown; ! = repeats disagree.

SMILES	GSH fluor	RGS7-Gao reg	RGS8-Gao	RGS4-Gao reg	RGS16-Gao HTS	Avidin fluor
C=CCNc1sc(C(=O)c2ccc(Br)s2)c(N)c1C#N	–	–	–	–	–	–
CCNC(=S)N(Cc1cccs1)Cc1cc2cc(OCC)ccc2[nH]c1=O	239	–	–	–	–	–
CCOC(CNC(=O)Cn1nc(C)c2ccccc21)OCC	–	–	–	–	–	–
CCCCn1c(CN2CCN(C)CC2)nc2ccccc21	–	–	–	–	–	–
CC(=O)Nc1ccc(C(=O)OC2CCOC2=O)cc1 (stereo not given)	–	–	–	–	–	–
COc1cc2[nH]c(=O)n(Cc3ccc(C(=O)NC4CCCC4)cc3)c(=O)c2cc1OC	–	–	–	–	–	–
Cc1ccc(S(=O)(=O)Nc2nc(C)cc(NCCN)n2)cc1	279	–	–	–	–	–
CCNC(=S)N/N=C/c1cccs1	–	–	–	–	–	–
O=C(Nc1ccc(SC(F)F)cc1)c1ccc(F)cc1	–	–	–	–	–	–
Cc1nnc(SCC(=O)Nc2ccccc2)n(N)c1=O	–	–	–	–	–	55
O=C(COC(=O)c1ccccc1Oc1ccccc1)NC1CC1	–	–	–	–	–	–
COC(=O)CSc1nnc(SCc2ccc(OC)cc2)s1	–	–	–	–	–	50
CC(=O)Nc1cccc(OCC(=O)NS(=O)(=O)c2ccc(Cl)cc2)c1	99	–	–	–	–	–
Cc1ccnc(NS(=O)(=O)c2ccc(N3C(=O)Nc4ccccc4N3O)cc2)c1	–	–	–	–	–	–
Cc1cc(=O)oc2cc(OC(C)C(=O)N3CCOCC3)ccc12 (stereo not given)	–	–	–	–	–	–
COCC(C)n1c(SCC(=O)N2CCc3ccccc3C2)nc2ccccc2c1=O (stereo not given)	–	–	–	–	–	–
Cc1c(N=Nc2c(-c3ccc([N+](=O)[O-])cc3)[nH]n(C(N)=S)c2=O)cccc1[N+](=O)[O-]	–	–	–	–	–	–
COc1cc(C(=O)NCCc2ccc3c(c2)OCCO3)ccc1OCC(=O)N1CCOCC1	–	–	–	–	–	68
COC(=O)CSc1cc(C(=O)c2nccn2C)c2ccccc2n1	271	–	–	–	–	–
CC(C)c1ccc(C(C(=O)NC2CCCCC2)N(C(=O)c2ccccn2)c2cccnc2)cc1 (stereo not given)	–	–	–	–	–	–
COc1ccc(/C=C(/C(=O)c2ccc(Cl)cc2Cl)n2cncn2)cc1	–	–	–	–	–	–
Cc1ccc(C)c(C(=O)COc2ccc(C)nc2[N+](=O)[O-])c1	256	–	–	–	–	–
O=C(COc1ccc2oc(-c3ccccc3)cc(=O)c2c1)Nc1ccccc1	–	–	–	–	–	–
Cc1ccc(C)c(NC(=O)CN(C)C(=O)c2cc3ccccc3o2)c1	–	–	–	–	–	–
O=C(NCC(=O)N(c1cccnc1)C(C(=O)NC1CCCC1)c1ccco1)c1cccs1 (stereo not given)	–	–	–	–	–	57
SMILES	GSH fluor	RGS7-Gao reg	RGS8-Gao	RGS4-Gao reg	RGS16-Gao HTS	Avidin fluor
COc1ccc(C2CC(c3ccccc3)Nc3nc(N)nn32)cc1 (stereo not given)	–	–	–	–	–	50
O=C(Nc1ccccc1NC(=O)c1ccco1)c1ccco1	–	-19	6.2	-45	-27	–
CCOc1cc2oc(=O)c3c(c2cc1Cl)CCC3	–	–	–	–	–	74
CC(C)OC(=O)CSc1nnc(-c2cnccn2)n1Cc1ccco1	–	–	–	–	–	–
CCOc1cc(/C=C(\C#N)C(=O)Nc2ccccc2[N+](=O)[O-])ccc1OCc1cccc2ccccc12	–	–	–	–	–	–
COc1ccc(/C=N/Nc2nc(Nc3ccccc3)nc(N3CCCC3)n2)cc1	–	–	–	–	–	78
Cc1c(C(=O)OCC(=O)Nc2ccc(C(N)=O)cc2)cccc1[N+](=O)[O-]	–	?	–	–	–	–
O=C(CCC1CCCCC1)Nc1ccc(C(=O)c2ccncc2)cc1	–	–	–	–	–	–
Cc1ccc(NC(=O)c2ccc(OC(=O)CCN3C(=O)c4ccccc4C3=O)cc2)cc1	–	–	–	–	–	48
Cc1ccccc1-n1c(=O)c(C#N)cc2c(=O)n3ccccc3nc21	–	–	–	–	–	–
CC(C)(C)c1nnc2sc(SCC(=O)c3ccccc3)nn2c1=O	–	–	–	–	–	–
O=C(COC(=O)CCc1nc2ccccc2c(=O)[nH]1)Nc1ccc(Cl)cn1	·	?	–	–	–	49
CCN(C(=O)CSc1nnnn1-c1cc(C)ccc1OC)C1CCS(=O)(=O)C1 (stereo not given)	267	–	–	–	–	–
O=C(NCc1ccco1)C(NS(=O)(=O)c1cccc2nsnc12)c1ccccc1 (stereo not given)	–	–	–	–	–	52
Cc1ccccc1NC(=O)CCN1CCc2ccccc2C1	–	–	–	–	–	–
COc1ccc(C2CC(c3ccc(Br)cc3)Nc3nc(N)nn32)cc1 (stereo not given)	–	–	–	–	–	–
O=C(Nc1ccccc1N(C(=O)c1ccco1)S(=O)(=O)c1cccs1)c1ccco1	275	–	–	–	–	–
COc1ccc(-c2nnn(CC(=O)N3CCOCC3)n2)cc1	–	–	–	–	–	79
CCCCNC(=O)COC(=O)CCC(=O)c1ccc(F)cc1	266	–	–	–	–	–
COc1ccc(C(=O)N/N=C(\C)CC(=O)Nc2cccc(C(F)(F)F)c2)cc1	·	?	–	–	–	69
Cc1ccc(N(C(=O)Cn2nnc(-c3ccc(F)cc3)n2)C(C(=O)NC(C)(C)C)c2ccncc2)cc1 (stereo not given)	–	–	–	–	–	–
COC(=O)c1cccc(NC(=O)c2nn(C(C)C)c(=O)c3ccccc23)c1	–	–	–	–	–	–
Cc1ccc(NC(=O)CN(C)C(=O)CCOc2cccc(C)c2)cc1	–	–	–	–	–	–
CCC(CO)NCc1ccc(OC2CCCC2)cc1 (stereo not given)	140	–	–	–	–	–
Cc1ccc(NC(=O)Nc2cnccn2)cc1Cl	–	–	–	–	–	–
CCOc1cc(NC(=S)NCC2CCCO2)c(OCC)cc1NC(=O)CC(C)C (stereo not given)	–	–	–	–	–	–
COc1ccc(NC(=O)N2CCOCC2)cc1OC	261	–	–	–	–	–
Cc1cccc(NNC(=O)c2c(F)cccc2Cl)c1	·	?	–	–	–	–
O=C(COC(=O)/C=C/c1cccs1)Nc1ccccc1Cl	–	–	–	–	–	–
